Records with an inconclusive call do not appear. Entries that show only a call come without a potency. Values without a mark were called inactive. Calls of active or inactive are those of the source. Calls follow the shape of the dose curve; as a rule, active = well fitted inhibition curve with a large enough effect; inconclusive = small, poorly fitted or top-dose-only effect; inactive = flat fitted curve, though single readings scatter.
Columns and labels:
[1] = qHTS profiling for inhibitors of Plasmodium falciparum proliferation (AID 504749); also: nearly all actives have a fitted effect of over 60% in size; details: P. falciparum in erythrocytes, SYBR Green DNA, 72 h
Outline: (§1)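 Quantitative HTS: compounds pinned into medium, infected erythrocytes added (0.3% parasitemia, 2.5% hematocrit), 72 h culture at 37 C under 5% CO2. Saponin/Triton lysis with SYBR Green I, overnight RT, then fluorescence read.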

[2] = test system: 3D7; assay: as above; details: P. falciparum in erythrocytes, SYBR Green DNA, 72 h; series mostly up to 28.7 µM
Outline: as §1

[3] = test system: 7G8; assay: as above; details: P. falciparum in erythrocytes, SYBR Green DNA, 72 h; series mostly up to 28.7 µM
Outline: as §1

[4] = test system: AA1029; assay: as above; details: P. falciparum in erythrocytes, SYBR Green DNA, 72 h; series mostly up to 28.7 µM
Outline: as §1

[5] = test system: AS120; assay: as above; details: P. falciparum in erythrocytes, SYBR Green DNA, 72 h; series mostly up to 28.7 µM
Outline: as §1

[6] = test system: ATS189; assay: as above; details: P. falciparum in erythrocytes, SYBR Green DNA, 72 h; series mostly up to 28.7 µM
Outline: as §1

[7] = test system: ATS95; assay: as above; details: P. falciparum in erythrocytes, SYBR Green DNA, 72 h; series mostly up to 28.7 µM
Outline: as §1

[8] = test system: C2A; assay: as above; details: P. falciparum in erythrocytes, SYBR Green DNA, 72 h; series mostly up to 28.7 µM
Outline: as §1

[9] = test system: CP185; assay: as above; details: P. falciparum in erythrocytes, SYBR Green DNA, 72 h; series mostly up to 28.7 µM
Outline: as §1

[10] = test system: CP191; assay: as above; details: P. falciparum in erythrocytes, SYBR Green DNA, 72 h; series mostly up to 28.7 µM
Outline: as §1

[11] = test system: CP192; assay: as above; details: P. falciparum in erythrocytes, SYBR Green DNA, 72 h; series mostly up to 28.7 µM
Outline: as §1

[12] = test system: CP194; assay: as above; details: P. falciparum in erythrocytes, SYBR Green DNA, 72 h; series mostly up to 28.7 µM
Outline: as §1

[13] = at 28.7 µM (top of the series), parasite line A
[14] = at 28.7 µM (top of the series), parasite line B
Potency is read from the fitted curve at half-maximal effect.

Row | SMILES | activity, negative = inhibition [1, 13] [%] | activity, negative = inhibition [1, 14] [%] | Potency [2] | Potency [3] | Potency [4] | Potency [5] | Potency [6] | Potency [7] | Potency [8] | Potency [9] | Potency [10] | Potency [11] | Potency [12] | activity, negative = inhibition ([1]; at 12.8 µM (top of the series), parasite line A) [%] | activity, negative = inhibition ([1]; at 12.8 µM (top of the series), parasite line B) [%]
1 | O=C(O)C1=C(CSc2nnnn2CS(=O)(=O)O)CS[C@@H]2[C@H](NC(=O)[C@H](O)c3ccccc3)C(=O)N12 | -7.54 | 1.69 | inactive | inactive | inactive | inactive | inactive | inactive | inactive | inactive | inactive | inactive | inactive | – | –
2 | O=C1c2ccccc2C(=O)c2c1ccc(O)c2O | 4.44 | -3.93 | inactive | inactive | inactive | inactive | inactive | inactive | inactive | inactive | inactive | inactive | inactive | – | –
3 | CC1=C(/C=C/C(C)=C/C=C/C(C)=C/C(=O)Oc2c(C)c(C)c3c(c2C)CC[C@@](C)(CCC[C@H](C)CCC[C@H](C)CCCC(C)C)O3)C(C)(C)CCC1 | 5.64 | 7.26 | inactive | inactive | inactive | inactive | inactive | inactive | inactive | inactive | inactive | inactive | inactive | – | –
4 | C(=C\c1ccncc1)/c1ccccc1 | -2.95 | -9.52 | inactive | 12.6 µM (active) | inactive | inactive | inactive | inactive | inactive | inactive | inactive | inactive | inactive | – | –
5 | CC(=O)N=c1sc(S(N)(=O)=O)nn1C | – | – | inactive | inactive | inactive | inactive | inactive | inactive | inactive | inactive | inactive | inactive | inactive | -0.509 | -5.64
6 | N=C(N)n1cccn1 | -11.6 | 1.65 | inactive | inactive | inactive | inactive | inactive | inactive | inactive | inactive | inactive | inactive | inactive | – | –
7 | C=CC(=O)O | 2.32 | 10.1 | inactive | inactive | inactive | inactive | inactive | inactive | inactive | inactive | inactive | inactive | inactive | – | –
8 | CCCCCCCCCCCCCCCCCC(=O)OC[C@@H](O)[C@H]1OC[C@H](O)[C@H]1O | -5.9 | -8.53 | inactive | inactive | inactive | inactive | inactive | inactive | inactive | inactive | inactive | inactive | inactive | – | –
9 | NCCN | 5.04 | 2.26 | inactive | inactive | inactive | inactive | inactive | inactive | inactive | inactive | inactive | inactive | inactive | – | –
10 | CC1=CC(=O)NS(=O)(=O)O1 | 0.853 | 6.07 | inactive | inactive | inactive | inactive | inactive | inactive | inactive | inactive | inactive | inactive | inactive | – | –
11 | CC(=O)N[C@@H]1C(O[C@H]2O[C@H](C(=O)O)C(O)[C@H](O)[C@H]2O)[C@H](O)[C@@H](CO)O[C@H]1O[C@@H]1C(C(=O)O)O[C@@H](O[C@H]2[C@H](O)[C@@H](CO)OC(O)[C@@H]2NC(C)=O)[C@H](O)[C@H]1O (stereo not given in full) | 0.279 | 2.2 | inactive | inactive | inactive | inactive | inactive | inactive | inactive | inactive | inactive | inactive | inactive | – | –
12 | CC(CCc1ccc(O)cc1)NCC(O)c1ccc(O)cc1 (stereo not given) | 1.25 | 15.8 | inactive | inactive | inactive | inactive | inactive | inactive | inactive | inactive | inactive | inactive | inactive | – | –
13 | CC(C)[C@@H](N)C(=O)O | 1.17 | 12.2 | inactive | inactive | inactive | inactive | inactive | inactive | inactive | inactive | inactive | inactive | inactive | – | –
14 | S=C=Nc1ccc(N=C=S)cc1 | 10.9 | 0.756 | inactive | inactive | inactive | inactive | inactive | inactive | inactive | inactive | inactive | inactive | inactive | – | –
15 | CCC(Cc1c(I)cc(I)c(O)c1I)C(=O)O (stereo not given) | 0.0242 | -1.87 | inactive | inactive | inactive | inactive | inactive | inactive | inactive | inactive | inactive | inactive | inactive | – | –
16 | Cc1cccc(C)c1NC(=O)C1CCCCN1C (stereo not given) | -4.61 | -9.47 | inactive | inactive | inactive | inactive | inactive | inactive | inactive | inactive | inactive | inactive | inactive | – | –
17 | CC(CC=O)CCCC(C)(C)O (stereo not given) | 15.9 | 2.33 | inactive | inactive | inactive | inactive | inactive | inactive | inactive | inactive | inactive | inactive | inactive | – | –
18 | CC(C)c1nc(N(C)S(C)(=O)=O)nc(-c2ccc(F)cc2)c1/C=C/C(O)CC(O)CC(=O)O (stereo not given) | 3.93 | -1.83 | inactive | inactive | inactive | inactive | inactive | inactive | inactive | inactive | inactive | inactive | inactive | – | –
19 | O=C(O)Cc1nn(Cc2ccc(Br)cc2F)c(=O)c2ccccc12 | 0.835 | -5.83 | inactive | inactive | inactive | inactive | inactive | inactive | inactive | inactive | inactive | inactive | inactive | – | –
20 | COC(=O)CCC[N+](C)(C)C | 18.8 | 3.25 | inactive | inactive | inactive | inactive | inactive | inactive | inactive | inactive | inactive | inactive | inactive | – | –
21 | COc1ccc(-c2noc(CC(=O)O)c2-c2ccc(OC)cc2)cc1 | 5.47 | 9.58 | inactive | inactive | inactive | inactive | inactive | inactive | inactive | inactive | inactive | inactive | inactive | – | –
22 | FC(F)(F)COCC(F)(F)F | 12.5 | -2.69 | inactive | inactive | inactive | inactive | inactive | inactive | inactive | inactive | inactive | inactive | inactive | – | –
23 | CC(C)=CCC/C(C)=C/CC/C(C)=C/CC/C=C(\C)CC/C=C(\C)CCC=C(C)C | 0.919 | 12.5 | inactive | inactive | inactive | inactive | inactive | inactive | inactive | inactive | inactive | inactive | inactive | – | –
24 | c1ccc2ccccc2c1 | 8.79 | 4.51 | inactive | inactive | inactive | inactive | inactive | inactive | inactive | inactive | inactive | inactive | inactive | – | –
25 | O=C(NNCNNC(=O)c1ccncc1)c1ccncc1 | 1.43 | 9.6 | inactive | inactive | inactive | inactive | inactive | inactive | inactive | inactive | inactive | inactive | inactive | – | –
26 | CC1(C)S[C@@H]2[C@H](NC(=O)C3(N)CCCCC3)C(=O)N2[C@H]1C(=O)O | 1.02 | 10.4 | inactive | inactive | inactive | inactive | inactive | inactive | inactive | inactive | inactive | inactive | inactive | – | –
27 | CC(C)CCC[C@@H](C)[C@H]1CC[C@H]2[C@@H]3CC[C@@H]4C[C@H](O)CC[C@]4(C)[C@H]3CC[C@]12C | -5.47 | 5.75 | inactive | inactive | inactive | inactive | inactive | inactive | inactive | inactive | inactive | inactive | inactive | – | –
28 | O=C(CCCCCCCCCCCCC1CCCC1)Nc1ccc(S(=O)(=O)c2ccc(NC(=O)CCCCCCCCCCCCC3CCCC3)cc2)cc1 | -2.51 | 13.1 | inactive | inactive | inactive | inactive | inactive | inactive | inactive | inactive | inactive | inactive | inactive | – | –
29 | FCOC(C(F)(F)F)C(F)(F)F | 11.2 | -2.57 | inactive | inactive | inactive | inactive | inactive | inactive | inactive | inactive | inactive | inactive | inactive | – | –
30 | CCCCO | 5.51 | 16.3 | inactive | inactive | inactive | inactive | inactive | inactive | inactive | inactive | inactive | inactive | inactive | – | –
